NALP1 inh: NALP1 inflammasome inhibitors in reconstituted yeast, colorimetric, S. cerevisiae, triplicate retest; S. cerevisiae NALP1/ASC/caspase-1 growth, X-gal OD620, 72 h; inhibition, % at 10 µM; hit rate 0.61% among 280,000; AID 2071, 2009; in the data active means inhibition mostly above about 24%, no sharp cut-off; inactive means mostly below about 32%
p-CIP stab down: p/CIP-EGFP fusion destabilizers, primary screen, fluorescence, F442A cells. decrease of EGFP signal, % at 10 µM. hit rate 0.01% among 290,000. 16 h;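 active means EGFP signal decrease of at least 30% at 10 µM or well 3 SD below plate mean, unless failing retest; inactive means the rest, including hits failing retest or dose response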
HSP90 inh: HSP90 inhibitors, primary screen, cell lysate, luminescence; Rabbit reticulocyte lysate, luciferase refolding luminescence, 3 h; AID 1789, 2009; hit rate 0.91% among 290,000; Heat shock protein HSP 90 (rabbit reticulocyte lysate; luciferase refolding); inhibition, % at 5.6 µM;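 active means inhibition above the screen-wide mean plus 3 SD, computed separately per campaign, cut at about 16% in these data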;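 further: 0% = DMSO wells and 100% = 60 µM geldanamycin wells; inhibitors lower the luminescence because luciferase stays unfolded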
Hsp70 activator: Hsp70 transcriptional activators, primary screen, cell-based, HeLa, Hsp70 promoter luciferase, luminescence, 10 µM; HeLa Hsp70 promoter luciferase reporter; scaled: vehicle 0, proteasome-inhibitor control 100%; activation, % at 10 µM; hit rate 0.04% among 200,000;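 active means activation above the mean across all tested compounds plus 3 SD, cutoff set per campaign, cut at about 5.5% in these data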;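 further: 100% = MG132 at 30 µM as the positive control and 0% = DMSO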
HSF1 inh: HSF1 inhibitors in luciferase reporter cells, primary screen, cell-based, NIH3T3, luminescence. NIH3T3-HGL HSE-luciferase, MG132-induced, luminescence 8 h; stronger effect = lower value. activity change, negative = inhibition, % at 7.5 µM (by protocol). hit rate 0.77% among 300,000;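 active means more than half of replicate wells show activity change below -50%, luminescence cut by over half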;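 further: luciferase reports HSF-1 transcriptional activity via heat shock element; 0% = median of DMSO wells and -100% = zero luminescence signal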
HSF1 activator: HSF-1 activators, primary screen, NIH3T3-HGL cells, MG132 stress, luminescence, single point; activation, % at 9 µM; NIH3T3-HGL HSF-1 luciferase reporter, 8 h; 100% = twice DMSO control signal; hit rate 1.7% among 300,000;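 active means mean replicate activation of at least 50% with a set share of replicates each reaching 50%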;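 further: 0% = median of the neutral control wells and 100% = twice that signal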
* hit, by the source's call; i = inactive; x = no result given. Hits are enriched below; roughly 3.8% of the tested compounds scored in any of these assays.

SMILES	NALP1 inh	p-CIP stab down	HSP90 inh	Hsp70 activator	HSF1 inh	HSF1 activator
Cc1c(C(=O)N2CCCCC2)c(S(=O)(=O)Nc2ccc(F)cc2F)c(C)n1C	-2.2	9.6	-2.8	x	-0.9	-0.6
Brc1ccc2nc(-c3cccs3)c(NCC3CCCO3)n2c1 (configuration not stated)	-1.6	-11.2	2.0	-0.1	18.2	31.9
CCCCCCn1c(=O)c(C(=O)N/N=C/c2cccc(F)c2)c(O)c2ccccc21	14.4	15.2	0.8	0.0	-0.1	13.1
Cc1ccsc1/C=C1/NC(=O)N(Cc2ccc(F)cc2)C1=O	33.5*	18.8	-2.4	0.0	0.6	2.0
O=C(NCCc1ccccc1)C(=O)NCC1OCCCN1S(=O)(=O)c1cc(F)ccc1F (configuration not stated)	1.0	-2.8	16.2*	x	-1.6	-1.6
COc1cccc2cc(-c3ccccc3)c(=O)oc12	-8.1	-9.5	-3.2	0.1	26.6	62.0*
CCN(CC)c1ccc(/C=C2/C(=O)N(c3ccc([N+](=O)[O-])cc3)N=C2N2CCOCC2)cc1	3.7	1.2	2.2	-0.3	41.4	91.8*
COc1cc(C(=O)O/N=C(\N)c2ccccn2)cc(OC)c1OC	-0.8	-0.6	-1.9	x	13.2	18.9
O=C(O)c1cc([N+](=O)[O-])c(NCCC2=CCCCC2)c([N+](=O)[O-])c1	3.4	-3.0	3.6	-0.2	20.3	58.9*
COc1ccc(SCCC(=O)NCc2ccncc2)cc1	21.6	-3.7	3.3	x	-4.1	4.4
COc1ccc(CCNC(=O)c2sc3cc(C)ccc3c2Cl)cc1	50.9	-9.6	-0.3	-0.1	0.4	2.7
COC(=O)C[C@](O)(CCCC(C)(C)O)C(=O)O[C@@H]1C(OC)=C[C@]23CCCN2CCc2cc4c(cc2[C@H]13)OCO4	x	x	x	x	-73.1*	-75.9
Cc1ccsc1/C=N/Nc1nc2ccccc2[nH]1	8.6	1.9	6.2	0.3	i	802.9*
COc1ccc2nc(C3CCCCC3)nc(C3CCCCC3)c2c1	x	x	x	x	-1.9	3.8
CC(Oc1cc2oc(=O)c3c(c2cc1Cl)CCC3)C(=O)NCc1ccncc1 (configuration not stated)	7.5	6.1	-0.5	x	-0.1	-2.9
Clc1ccc(OCc2cn3cccnc3n2)c2ncccc12	-2.8	-8.2	1.0	-0.1	10.5	28.6
CCOc1ccc(S(=O)(=O)NCc2cccs2)cc1	18.5	-12.3	1.0	-0.1	-2.5	-14.6
COc1cccc(-c2nnc(SCc3nc4ccccc4[nH]3)n2N)c1	1.8	14.3	-2.2	-0.3	59.8	71.5*
O=C(NC1CCCCC1)N1CCN(c2ccccc2)CC1	-10.5	-15.4	3.7	-0.1	-1.9	0.0
COc1cccc(OC)c1OCCNCC1COc2ccccc2O1 (configuration not stated)	x	x	x	x	34.3	52.9*
COCCNC(=O)CN(Cc1ccc(Cl)cc1)S(C)(=O)=O	33.3	-8.5	-1.0	0.2	-0.6	-8.8
CC(C)(C)c1ccc(/C=C(\C#N)C(=O)NC2CC2)cc1	x	x	x	x	-15.1	6.4
Cc1cccc2cc(CN(CC(C)C)S(=O)(=O)c3ccccc3)c(=O)[nH]c12	-12.9	6.6	1.6	x	0.3	13.1
COc1ccc(NC(=O)c2ccco2)cc1NC(=O)c1ccco1	-29.3	-7.5	-3.5	-0.1	2.6	-2.7
O=c1[nH]c2ccccc2n2cnnc12	3.5	1.4	-0.2	-0.2	-82.6*	-86.4
O=C(c1ccc(Cl)cc1Cl)N1CCc2ccccc21	10.4	-1.6	2.2	x	-2.3	14.3
CCOc1cc(N2CCOCC2)c(OCC)cc1NC(=O)CCS(=O)(=O)c1ccc(Cl)cc1	10.1	-4.7	-0.2	-0.4	57.8	74.8*
O=C(Nc1ccccc1F)c1ccc(-c2cccc([N+](=O)[O-])c2)o1	5.0	3.2	1.6	x	24.9	51.3*
COc1ccc(C(=O)NC(=S)NCCO)cc1Br	14.5	0.8	-2.7	-0.1	-67.8*	-73.9

Source: PubChem (several laboratories)
